Inconclusive results are not listed. Active and inactive are the calls of the source. The call rests on the fitted dose curve; in most records, active means well fitted curve in the direction sought with a large enough effect; inconclusive means small, poorly fitted or top-dose-only effect, or another doubt; inactive means no such curve, though single readings can be large; an effect the other way counts as inactive or inconclusive.
Tests used:
[1] = target: Phospholipid hydroperoxide glutathione peroxidase GPX4 (Homo sapiens) (UniProt P36969); experiment: Primary qHTS Assay for Inhibitors of Recombinant Selenoprotein Glutathione Peroxidase 4 (GPX4) (AID 1845192); further: series mostly up to about 50 µM; on the % scale 0 is the no-effect control and ±100 the full control effect; nearly all actives have a fitted effect of over 65% in size
Sequence of Phospholipid hydroperoxide glutathione peroxidase GPX4 (Homo sapiens) (P36969 whole entry, looked up): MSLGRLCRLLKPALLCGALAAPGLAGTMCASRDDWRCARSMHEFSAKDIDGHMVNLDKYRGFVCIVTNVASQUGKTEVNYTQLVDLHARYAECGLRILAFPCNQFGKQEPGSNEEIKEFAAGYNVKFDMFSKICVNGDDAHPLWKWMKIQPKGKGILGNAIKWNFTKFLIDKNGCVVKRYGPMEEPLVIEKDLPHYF
Method in brief: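 GR-coupled readout: 100 nM GR, 1 mM GSH, 0.5 mM NADPH; NADPH fluorescence (ex 340/em 450 nm) read at t=0 and after 15 min RT. GPX4 200 nM, preincubated 30 min with compound; substrate 0.5 mM CHP.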

[2] = target: Luciferin 4-monooxygenase (Photinus pyralis) (UniProt P08659); experiment: Primary firefly luciferase (FLuc) qHTS assay for identification of artifact compounds. (AID 1845220); further: nearly all actives have a fitted effect of over 60% in size;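 on activity change, negative = inhibition: series mostly up to about 54 µM; plate controls were DMSO vehicle for no effect and no enzyme for full effect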
Method in brief: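 qHTS, 15 min compound preincubation with substrate (10 uM luciferin, 10 uM ATP) at RT, then 10 nM FLuc; 5 min; luminescence; % inhibition vs no-enzyme/DMSO controls, 4-parameter Hill fit.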

[3] = tested on: Nanoluciferase (engineered Oplophorus gracilirostris luciferase); experiment: Primary Nanoluciferase (NLuc) qHTS assay for identification of artifact compounds. (AID 1845222);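 further: series mostly up to about 54 µM; 0% = DMSO and -100% = no enzyme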
Method in brief: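 Luminescence read-out of secreted NLuc in S16 cell conditioned medium (1:55); compounds tested with 15 min RT preincubation, then Nano-Glo substrate 1:100, 5 min. % inhibition vs no-enzyme and DMSO controls, 4-parameter Hill fit.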

[4] = Primary redox qHTS assay for identification of artifact compounds. (AID 1845223);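 further: 0% = DMSO and 100% = reference compound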
Method in brief: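 Amplex Red (25 uM) and HRP (250 mU/mL) in HBSS, with compounds for 15 min, then 250 uM DTT for 30 min, room temperature, dark. Fluorescence 525/598 nm read; normalized to DMSO and 10 uM DA3003; Hill fit.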

O=[N+]([O-])c1cn2c(n1)OCC(OCc1ccc(OC(F)(F)F)cc1)C2 (stereo not given)
inactive: Potency [1] | Potency [2] | Potency [3] | Potency [4]

Cc1ncc(CCCN(C)C)cc1Nc1ncc2c(n1)-c1ccc(C(F)(F)F)cc1NC(=S)C2
inactive: Potency [1] | Potency [2] | Potency [3] | Potency [4]

CC(C)C(CO)Nc1nc(Nc2cc(N)cc(Cl)c2)c2ncn(C(C)C)c2n1 (stereo not given)
inactive: Potency [1] | Potency [2] | Potency [3] | Potency [4]

CC(C)c1ccc2c(c1)C(=O)CC1[C@@](C)(C(=O)O)CCC[C@]21C (stereo not given in full)
inactive: Potency [1] | Potency [2] | Potency [3] | Potency [4]

CC(/C=C/C1=CC2=CC(=O)C(C)(O)C(O)C2=CO1)=C\C(C)CCO (stereo not given)
inactive: Potency [1] | Potency [2] | Potency [3] | Potency [4]

C/C(=C/CO)CC[C@@H]1[C@@](C)(O)CCC2C(C)(C)CCC[C@]21C (stereo not given in full)
inactive: Potency [1] | Potency [2] | Potency [3] | Potency [4]

CC(C)(O)CC(CO)NC(=O)CC(O)CC(=O)Cc1ccccc1 (stereo not given)
inactive: Potency [1] | Potency [2] | Potency [3] | Potency [4]

CN=C(N)NCCCCC/C=C(/C)CC(C)C1OC(=O)C(C)C(O)/C=C/C(C)C(O)CC(O)C(C)C(O)CCC(C)C(O)CC2(O)OC(CC(OC(=O)CC(=O)O)CC(O)CC(O)C(C)C(O)/C(C)=C/CCC1C)CC(O)C2O (stereo not given)
inactive: Potency [1] | activity change, negative = inhibition [2] -2.65% [at 11.6 µM] | activity, negative = inhibition [3] -0.658% [at 11.6 µM] | redox activity (% of DA3003) [4] -4.57% [at 11.5 µM]

O=C1NC(Cc2c[nH]c3ccccc23)C(=O)NC1Cc1c[nH]c2ccccc12 (stereo not given)
inactive: Potency [1] | Potency [2] | Potency [3] | Potency [4]

CC1C=CC2CCCCC2C1CCC1CC(O)CC(=O)O1 (stereo not given)
inactive: Potency [1] | Potency [2] | Potency [3] | Potency [4]
